# Assay results taken from PubChem BioAssay.
# Active and inactive are the calls of the source. Unless noted, no rule for the calls is given here.
# How the values were obtained:
# [1] = HepG2 liver cancer cell viability effects, profiling panel, resazurin fluorescence, 24 h, PK04 Diversity Set (AID 1172); details: higher = more signal
# [2] = basal S. cerevisiae growth modulation, no modifier, primary screen, OD600, strain BY4716, 24 h, basal condition (AID 1173); details: OD600, 24 h, higher = more signal, called active from +8 up or from −8 down
# [3] = MM1S myeloma cell viability, profiling panel, resazurin fluorescence, basal, 24 h, PK04 Diversity Set (AID 1174); details: higher = more signal, called active from +8 up or from −8 down;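 also: MM1S multiple myeloma cell line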
# [4] = target: Dihydroorotate dehydrogenase (quinone), mitochondrial (Plasmodium falciparum (isolate 3D7)) (UniProt Q08210); test: PfDHODH enzyme inhibitors, primary screen, biochemical, C-terminal His tag, absorbance 600 nm (AID 1175); details: DCIP absorbance 600 nm, higher = more signal, called active from +8 up or from −8 down;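 also: recombinant parasite enzyme with a five histidine tag at its C terminus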
# Sequence of Dihydroorotate dehydrogenase (quinone), mitochondrial (Plasmodium falciparum (isolate 3D7)) (Q08210 whole entry, looked up): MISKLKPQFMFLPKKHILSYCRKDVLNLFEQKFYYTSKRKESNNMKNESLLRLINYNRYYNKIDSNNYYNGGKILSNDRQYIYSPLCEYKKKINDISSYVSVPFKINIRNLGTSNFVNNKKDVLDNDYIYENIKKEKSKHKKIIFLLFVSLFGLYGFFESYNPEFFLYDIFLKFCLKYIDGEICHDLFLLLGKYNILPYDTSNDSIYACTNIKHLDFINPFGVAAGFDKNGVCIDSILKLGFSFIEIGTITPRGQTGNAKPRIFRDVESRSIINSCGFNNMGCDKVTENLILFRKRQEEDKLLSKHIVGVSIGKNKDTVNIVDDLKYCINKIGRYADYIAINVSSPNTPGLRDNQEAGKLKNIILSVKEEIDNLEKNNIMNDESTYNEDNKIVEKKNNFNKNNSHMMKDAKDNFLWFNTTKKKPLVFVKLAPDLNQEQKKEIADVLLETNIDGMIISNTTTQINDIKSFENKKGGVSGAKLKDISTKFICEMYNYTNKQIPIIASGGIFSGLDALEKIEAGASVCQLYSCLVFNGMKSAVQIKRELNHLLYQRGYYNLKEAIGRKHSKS
# [5] = P. aeruginosa biofilm formation inhibitors, primary screen, strain PAO1, LB-PBS medium, absorbance 600 nm (AID 1176); details: P. aeruginosa PAO1 growth/biofilm, A600, 12 h; higher = more signal
# [6] = S. cerevisiae RM11-1a growth modifiers, primary screen, strain RM11-1a, OD600, basal, 24 h (AID 1177); details: OD600, 24 h, higher = more signal, called active from +8 up or from −8 down;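 also: cultures grown under basal conditions with no added stressor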
# [7] = E. coli acrAB mutant growth effects, primary screen, E. coli filamentation inducers, strain DRC39, OD650, 24 h (AID 1178); details: higher = more signal, called active from +8 up or from −8 down;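 also: growth measured as culture turbidity by optical density at 650 nm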
# [8] = E. coli acrAB mutant growth effects, primary screen, E. coli filamentation inducers, strain DRC39, OD650, 48 h (AID 1179);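 also: screen aims at cell division blockers that make cells filament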; details: E. coli DRC39 delta-acrAB growth, higher = more signal, called active from +8 up or from −8 down
# [9] = RPMI8226 myeloma cell viability, profiling panel, resazurin fluorescence, basal, 24 h, PK04 Diversity Set (AID 1180); details: higher = more signal;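 also: RPMI8826 multiple myeloma cell line at 5000 cells per well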
# [10] = target: E3 ubiquitin-protein ligase XIAP (Homo sapiens) (UniProt P98170); test: XIAP binders, primary screen, biophysical, small-molecule microarray, fluorescence 635 nm (AID 1181); details: small-molecule microarray binding, higher = more signal;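 also: score merges 667 nm emission and signal to noise over triplicate slides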
# Sequence of E3 ubiquitin-protein ligase XIAP (Homo sapiens) (P98170 whole entry, looked up): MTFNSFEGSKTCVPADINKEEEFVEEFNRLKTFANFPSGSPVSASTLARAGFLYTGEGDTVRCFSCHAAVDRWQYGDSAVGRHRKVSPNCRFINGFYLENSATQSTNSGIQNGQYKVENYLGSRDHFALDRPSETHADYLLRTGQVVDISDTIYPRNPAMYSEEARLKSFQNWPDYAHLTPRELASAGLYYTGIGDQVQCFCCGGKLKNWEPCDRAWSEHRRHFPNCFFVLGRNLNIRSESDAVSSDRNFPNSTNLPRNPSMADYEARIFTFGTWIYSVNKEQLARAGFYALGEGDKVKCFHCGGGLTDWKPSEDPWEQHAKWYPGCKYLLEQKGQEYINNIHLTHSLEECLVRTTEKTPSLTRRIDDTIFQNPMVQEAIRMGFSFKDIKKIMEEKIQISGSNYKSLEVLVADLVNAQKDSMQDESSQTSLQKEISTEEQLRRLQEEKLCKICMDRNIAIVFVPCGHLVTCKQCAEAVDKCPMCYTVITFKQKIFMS
# [11] = tested on: XIP peptide (Xip251-270) binding; test: small-molecule binders of XIP peptide, primary screen, biochemical, small-molecule microarray, fluorescence 635/667 nm, 0.1 µg/mL protein (AID 1182); details: fluorescent protein binding, 635 nm, higher = more signal, called active from +8 up or from −8 down
# XIP peptide (Xip251-270) = test: small-molecule binders of XIP peptide, primary screen, biochemical, small-molecule microarray, fluorescence 635/667 nm, 0.5 µg/mL protein (AID 1183); details: small-molecule microarray binding, fluorescence 635 nm; higher = more signal
# [12] = Plasmodium falciparum growth inhibition, primary screen, strain 3D7, DAPI fluorescence, 100 nL (AID 1184);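 also: parasites grown inside human red blood cells in medium with human serum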; details: P. falciparum 3D7 growth, 3 d, higher = more signal
# [13] = target: Homeobox protein Hox-A13 (Mus musculus) (UniProt Q62424); test: inhibitors of HoxA13-DNA binding, primary screen, biochemical, fluorescence polarization, labeled oligonucleotide (AID 1185); details: 15 min, higher = more signal, called active from +8 up or from −8 down
# Sequence of Homeobox protein Hox-A13 (Mus musculus) (Q62424 whole entry, looked up): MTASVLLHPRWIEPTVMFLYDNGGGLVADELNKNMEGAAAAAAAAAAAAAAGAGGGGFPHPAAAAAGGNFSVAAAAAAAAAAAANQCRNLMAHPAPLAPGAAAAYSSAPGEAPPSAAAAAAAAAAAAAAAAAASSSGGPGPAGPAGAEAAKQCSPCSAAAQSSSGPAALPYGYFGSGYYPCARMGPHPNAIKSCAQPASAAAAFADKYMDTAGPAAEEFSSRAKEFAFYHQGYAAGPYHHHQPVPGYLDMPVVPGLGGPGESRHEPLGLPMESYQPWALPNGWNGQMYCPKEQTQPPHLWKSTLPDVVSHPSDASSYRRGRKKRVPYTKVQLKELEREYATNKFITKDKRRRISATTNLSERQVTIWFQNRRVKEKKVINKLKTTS
# [14] = inhibitors of hydroxyurea-induced Chk1 phosphorylation, primary screen, imaging, HeLa, phospho-Chk1 antibody, percent positive cells (AID 1186); details: hydroxyurea-induced phospho-Chk1 immunofluorescence imaging, higher = more signal
# [15] = inhibitors of hydroxyurea-induced Chk1 phosphorylation, primary screen, imaging, HeLa, phospho-Chk1 nuclear intensity (AID 1187); details: hydroxyurea-induced phospho-Chk1 immunofluorescence imaging, higher = more signal
Structure (SMILES),z-score [1],z-score [2],z-score [3],composite z-score [4],z-score [5],z-score [6],z-score [7],z-score [8],z-score [9],composite z-score [10],composite z-score [11],composite z-score (XIP peptide (Xip251-270)),z-score [12],z-score [13],z-score [14],z-score [15]
CC(C)C[C@H]1NC(=O)C([C@@H](C)OCc2ccccc2)NC(=O)[C@@]23C(=O)N[C@@H](Cc4ccccc4)C2[C@H](C)[C@@]2(C)O[C@H]2C3/C=C/C/C=C\CNC1=O (stereo not given in full),-0.662,-0.0256 (inactive),-0.521 (inactive),-0.116 (inactive),0.294 (inactive),-0.3 (inactive),0.12 (inactive),-0.0809 (inactive),-0.0732,0.172,0.304 (inactive),0.22,-2.23,-6.86 (inactive),-0.762 (inactive),-0.732 (inactive)
CC(C)N1C(=O)c2ccccc2[C@@H](C(=O)NCC(F)(F)F)[C@@H]1c1ccc(CO)cc1,0.4,-0.102 (inactive),0.0516 (inactive),-0.262 (inactive),-0.0807 (inactive),0.436 (inactive),-0.196 (inactive),-0.484 (inactive),0.236,-0.111,-0.258 (inactive),-0.245,0.872,-1.73 (inactive),0.0626 (inactive),0.11 (inactive)
C=C(CCCC)/C(=C/C[C@H](OC(=O)c1ccncc1)c1ccc(OCCO)cc1)c1cnc2ccccc2c1,1.08,-1.28 (inactive),-0.0114 (inactive),-2.89 (inactive),0.391 (inactive),0.51 (inactive),0.709 (inactive),0.258 (inactive),1.04,-0.122,1.51 (inactive),0.754,-2.94,-2.83 (inactive),-0.658 (inactive),-0.869 (inactive)
COc1ccc(C(O)C2C=CC3C(=O)NC(=O)C3N2Nc2ccc(Cl)cc2Cl)c2ccccc12 (stereo not given),-2.19,-9.94 (active),-0.423 (inactive),0.167 (inactive),1.28 (inactive),0.361 (inactive),-0.0977 (inactive),-0.626 (inactive),-1.09,-0.0118,1.62 (inactive),0.687,-0.605,-2.99 (inactive),-0.0602 (inactive),0.175 (inactive)
COC(=O)C(CC#Cc1ccc2c(c1)[C@]1(C(=O)N2)[C@H](C(=O)N2CCc3cc(OC)c(OC)cc3C2)[C@H]2C(=O)O[C@H](c3ccccc3)[C@H](c3ccccc3)N2[C@@H]1c1ccccc1OCCO)C(=O)OC,-0.553,1.79 (inactive),-1.03 (inactive),-7.03 (inactive),3.81 (inactive),2.83 (inactive),0.154 (inactive),0.618 (inactive),-0.705,-0.11,0.254 (inactive),0.796,-2.23,2.81 (inactive),-0.0915 (inactive),0.0536 (inactive)
C=C(COC)C(=O)CC[C@@H](OC(C)=O)c1ccccc1OCCO,0.463,-0.947 (inactive),-0.851 (inactive),-1.34 (inactive),0.166 (inactive),-1.56 (inactive),0.661 (inactive),-0.061 (inactive),-1.09,-0.102,0.0063 (inactive),0.522,-2.06,-5.01 (inactive),0.374 (inactive),0.77 (inactive)
COCCOC(=O)N1C(=O)[C@@]2(c3cc(C#CCCO)ccc31)[C@H](c1ccc(OCCO)cc1)N1[C@H](c3ccccc3)[C@H](c3ccccc3)OC(=O)[C@H]1[C@@H]2C(=O)N1CCCCCCC1,-0.21,0.532 (inactive),-0.292 (inactive),-0.0613 (inactive),1.68 (inactive),1.13 (inactive),-0.442 (inactive),-0.457 (inactive),-0.621,0.152,0.788 (inactive),0.614,-2.1,-4.34 (inactive),0.197 (inactive),0.476 (inactive)
C=CCC(OC(C)=O)[C@@H]1[C@@H](N(Cc2cc3ccccc3o2)C(=O)c2cccc3ccccc23)c2cc(OCCCO)ccc2N1C(=O)c1ccc2ccccc2n1 (stereo not given in full),-1.01,-0.711 (inactive),-0.367 (inactive),0.364 (inactive),0.256 (inactive),0.202 (inactive),0.935 (inactive),0.207 (inactive),-0.544,-0.393,-0.667 (inactive),0.202,-1.99,-1.2 (inactive),-0.0897 (inactive),0.0983 (inactive)
CC(C)=CCCC=C(C)C(O)C1C=CC2C(=O)N(c3ccccc3)C(=O)C2N1Nc1ccc(C#N)cc1 (stereo not given),-1.53,-0.101 (inactive),-1.79 (inactive),-1.49 (inactive),1.36 (inactive),-1.63 (inactive),-0.0959 (inactive),0.65 (inactive),-2.19,0.146,1.1 (inactive),0.621,0.221,0.884 (inactive),-0.0269 (inactive),-0.294 (inactive)
CCOC(=O)C[C@H]1[C@H](OC(=O)Cc2ccc3c(c2)OCO3)[C@@H](NC(=O)Cc2ccc(OC)cc2)c2cc(OCCCO)ccc2N1C(=O)Cc1ccc(OC)cc1,-0.354,-0.605 (inactive),0.594 (inactive),-1.72 (inactive),0.501 (inactive),-1.62 (inactive),1.44 (inactive),1.94 (inactive),1.02,-0.207,-0.0299 (inactive),0.678,-1.99,-1.76 (inactive),-1.33 (inactive),-1.19 (inactive)
